Laboratory results: PubChem BioAssay
For part of these data: Potency and affinity values are given separately. Activity calls are given as the source filed them.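 Rule for the calls, unless noted: active = primary screen hit whose calcium fluorescence ratio, in both repeats, exceeds the weak agonist control mean by 3 SD; inactive = the rest.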

Columns and labels:
[1] = system: TRPC4 beta (transient receptor potential cation channel C4), mouse; test: activators of mouse TRPC4 channel, confirmation, cell-based, Fluo4 calcium, HEK293 TRPC4beta/mu-opioid, duplicates, 10 µM (AID 2426;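 active = fluorescence ratio normalized to control raised more than 50% in primary screen plus both repeat runs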); settings: Fluo4 calcium fluorescence, at 10 µM; hits give high values
[2] = system: transient receptor potential cation channel C4 beta (TRPC4), mouse; test: activators of mouse TRPC4 channel, confirmation, cell-based, second round, Fluo4, HEK293 TRPC4beta/mu-opioid, 1 µM (AID 2461;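 active = primary screen active and over 50% activation in each of two duplicate runs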); settings: Fluo4 calcium fluorescence, at 1 µM; hits give high values
[3] = system: TRPC4 (transient receptor potential cation channel C4 beta), mouse; test: positive allosteric modulators of mouse TRPC4, confirmation, cell-based, second round, Fluo-4, HEK293 TRPC4beta/mu-opioid, 1 µM (AID 2554;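 active = primary screen hit whose fluorescence ratio, in both repeats, exceeds the weak agonist control mean by 3 SD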); settings: DAMGO EC20, Fluo-4 calcium flux, at 1 µM; hits give high values
[4] = system: TRPC4 beta (transient receptor potential cation channel C4), mouse; test: positive allosteric modulators of mouse TRPC4, confirmation, cell-based, Fluo-4, HEK293 TRPC4beta/mu-opioid (AID 2555); settings: DAMGO EC20, Fluo-4 calcium flux, at 10 µM; hits give high values
[5] = target: Short transient receptor potential channel 4 (Mus musculus) (UniProt Q9QUQ5); test: inhibitors of mouse TRPC4 channel, confirmation, cell-based, Fluo4, HEK293 TRPC4beta/mu-opioid (AID 2636;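 active = calcium signal cut by more than 3 SD below the full-agonist control yet still positive, in both repeats and the earlier primary screen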); settings: DAMGO, Fluo4 calcium flux, at 10 µM; hits give high values
[6] = target: Short transient receptor potential channel 4 (Mus musculus) (UniProt Q9QUQ5); test: inhibitors of mouse TRPC4 channel, confirmation, cell-based, second round, Fluo4, HEK293 TRPC4beta/mu-opioid, 1 µM (AID 2637;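 active = calcium signal ratio cut to more than 3 SD under the fully stimulated control mean yet still positive, in both repeats and the primary screen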;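 for inhibition: percent of integrated ratio relative to wells lacking test compound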); settings: Fluo4 calcium flux, DAMGO, at 1 µM; hits give high values
[7] = target: Short transient receptor potential channel 4 (Mus musculus) (UniProt Q9QUQ5); test: mouse TRPC4 channel activators, dose response, cell-based, HEK293 TRPC4/mu-opioid, Fluo-4 calcium (AID 434937;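 active = primary screen activator hit with a dose response curve and TRPC4 channel activation at any tested dose; inactive = no activation, no dose response, or not a primary hit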)
[8] = target: Short transient receptor potential channel 4 (Mus musculus) (UniProt Q9QUQ5); test: TRPC4 positive allosteric modulators, dose response, cell-based, HEK293 TRPC4/mu-opioid, Fluo-4 calcium, EC20 DAMGO (AID 434941;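 active = earlier screen potentiator hit that boosts the TRPC4 ion channel at some dose, with a dose response; inactive = no potentiation, no dose response, or not a prior hit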;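 note: calcium entry triggered by an EC20 dose of DAMGO at the co-expressed mu-opioid receptor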)
[9] = target: Short transient receptor potential channel 4 (Mus musculus) (UniProt Q9QUQ5); test: mouse TRPC4 channel inhibitors, dose response, cell-based, HEK293 TRPC4/mu-opioid, Fluo-4 calcium (AID 434942;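 active = primary screen inhibitor hit that blocks the TRPC4 channel at some tested dose, yielding a dose curve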)
[10] = target: Short transient receptor potential channel 6 (Mus musculus) (UniProt Q61143); test: inhibition of mouse TRPC6 channel, confirmation, selectivity assay for TRPC4 inhibitor project, cell-based, HEK293, membrane potential dye, duplicate (AID 434948;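 active = active in primary screen and both duplicates, each dropping signal beyond three positive-control SD with fluorescence still positive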); settings: HEK293 TRPC6, membrane potential dye fluorescence, at 10 µM; inhibition: hits give high values, stimulated with maximal-effect acetylcholine unless noted; outcome: stimulated with maximal-effect acetylcholine unless noted
[11] = target: Short transient receptor potential channel 6 (Mus musculus) (UniProt Q61143); test: activation of mouse TRPC6 channel, confirmation, selectivity assay for TRPC4 activator project, cell-based, HEK293, membrane potential dye, duplicate (AID 434950;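 active = membrane potential signal rise above negative control mean plus 3 SD in both duplicates, also active in the earlier TRPC4 screen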); settings: HEK293 TRPC6, membrane potential fluorescence, at 10 µM; hits give high values
[12] = target: Short transient receptor potential channel 6 (Mus musculus) (UniProt Q61143); test: TRPC6 potentiation by TRPC4 potentiator hits, confirmation, selectivity assay for TRPC4 potentiator project, HEK293 cells, membrane potential dye, duplicate (AID 434952;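 active = compound raising the membrane signal above positive-control mean plus 3 SD in both repeats, and a primary screen hit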); settings: HEK293 TRPC6, membrane potential dye fluorescence, at 10 µM; maximal acetylcholine added after compound unless noted
[13] = target: Short transient receptor potential channel 4 (Mus musculus) (UniProt Q9QUQ5); test: calcium flux activators in TRPC4/5HT1a cells, counter-screen for TRPC4 activator project, cell-based, second counter screen, HEK293 TRPC4/5HT1a, Fluo-4 (AID 434977;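 active = calcium signal rise above buffer-control mean plus 5 SD in both duplicates, and also a hit in the primary screen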); settings: Fluo-4 calcium flux, at 10 µM; hits give high values
[14] = calcium flux inhibitors in TRPC4/5HT1a cells, confirmation, counter-screen for TRPC4 inhibitor project, cell-based, second counter screen, HEK293 TRPC4/5HT1a, Fluo-4 (AID 434978;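 active = primary screen active whose calcium signal fell more than 3 SD beyond the full-serotonin control mean in both duplicate plates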;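 for outcome: serotonin given first at submaximal then at maximal dose after compound preincubation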); settings: Fluo-4 calcium flux, at 10 µM; inhibition: hits give high values, serotonin added to trigger calcium flux unless noted; outcome: serotonin added to trigger calcium flux unless noted
[15] = system: TRPC4 (mouse), co-expressed with 5HT1a in HEK293; test: calcium flux potentiators in TRPC4/5HT1a cells, confirmation, counter-screen for TRPC4 potentiator project, cell-based, second counter screen, HEK293 TRPC4/5HT1a, Fluo-4 (AID 434979;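 active = signal rise over 3 SD above mean of control wells given weak agonist, in both repeats and first screen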); settings: Fluo-4 calcium flux, at 10 µM; outcome: serotonin added at its EC20 dose unless noted; potentiation: hits give high values, serotonin added at its EC20 dose unless noted
[16] = calcium flux activation in mu-opioid HEK293 cells, confirmation, counter-screen for TRPC4 activator project, cell-based, HEK293 mu-opioid receptor line (AID 449723;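 active = hit in primary screen, with calcium signal over 5 SD above buffer well mean in both duplicates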;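 note: counter screen cells carry the mu-opioid receptor alone and lack TRPC4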); settings: Fluo-4 calcium fluorescence, at 10 µM; hits give high values
[17] = calcium flux enhancement in mu-opioid HEK293 cells, confirmation, counter-screen for TRPC4 allosteric potentiator project, cell-based, HEK293 mu-opioid receptor line (AID 449724;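 active = calcium signal rise more than 3 SD above the low-dose agonist control mean, in both duplicate plates and the primary screen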); settings: Fluo-4 calcium flux, at 10 µM; compound added before EC20 DAMGO stimulus unless noted

Sequence of Short transient receptor potential channel 6 (Mus musculus) (Q61143 whole entry, looked up): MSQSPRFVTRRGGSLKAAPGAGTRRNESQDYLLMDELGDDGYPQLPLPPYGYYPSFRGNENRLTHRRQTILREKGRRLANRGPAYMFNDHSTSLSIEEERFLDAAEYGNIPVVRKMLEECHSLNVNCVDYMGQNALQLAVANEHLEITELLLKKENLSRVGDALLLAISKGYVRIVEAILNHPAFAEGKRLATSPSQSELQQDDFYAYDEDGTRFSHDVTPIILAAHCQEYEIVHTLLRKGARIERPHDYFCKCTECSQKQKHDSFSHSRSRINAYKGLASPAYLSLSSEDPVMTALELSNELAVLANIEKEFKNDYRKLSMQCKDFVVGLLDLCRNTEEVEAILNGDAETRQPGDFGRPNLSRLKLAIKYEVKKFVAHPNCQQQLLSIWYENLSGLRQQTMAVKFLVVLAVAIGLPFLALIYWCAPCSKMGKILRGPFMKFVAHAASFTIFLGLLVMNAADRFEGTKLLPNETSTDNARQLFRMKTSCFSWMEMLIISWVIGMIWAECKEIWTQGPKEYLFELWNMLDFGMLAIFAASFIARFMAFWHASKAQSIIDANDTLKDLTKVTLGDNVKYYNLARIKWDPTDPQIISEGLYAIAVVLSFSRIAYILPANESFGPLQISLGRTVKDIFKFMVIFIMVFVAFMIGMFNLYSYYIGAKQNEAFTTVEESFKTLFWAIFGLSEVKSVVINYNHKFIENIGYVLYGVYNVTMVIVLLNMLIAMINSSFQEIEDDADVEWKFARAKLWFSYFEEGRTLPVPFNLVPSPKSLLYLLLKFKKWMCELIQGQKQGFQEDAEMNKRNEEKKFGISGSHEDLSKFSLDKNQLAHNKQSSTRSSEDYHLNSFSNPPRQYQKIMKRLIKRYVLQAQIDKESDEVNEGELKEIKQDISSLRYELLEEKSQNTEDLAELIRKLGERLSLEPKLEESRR
Sequence of Short transient receptor potential channel 4 (Mus musculus) (Q9QUQ5 whole entry, looked up): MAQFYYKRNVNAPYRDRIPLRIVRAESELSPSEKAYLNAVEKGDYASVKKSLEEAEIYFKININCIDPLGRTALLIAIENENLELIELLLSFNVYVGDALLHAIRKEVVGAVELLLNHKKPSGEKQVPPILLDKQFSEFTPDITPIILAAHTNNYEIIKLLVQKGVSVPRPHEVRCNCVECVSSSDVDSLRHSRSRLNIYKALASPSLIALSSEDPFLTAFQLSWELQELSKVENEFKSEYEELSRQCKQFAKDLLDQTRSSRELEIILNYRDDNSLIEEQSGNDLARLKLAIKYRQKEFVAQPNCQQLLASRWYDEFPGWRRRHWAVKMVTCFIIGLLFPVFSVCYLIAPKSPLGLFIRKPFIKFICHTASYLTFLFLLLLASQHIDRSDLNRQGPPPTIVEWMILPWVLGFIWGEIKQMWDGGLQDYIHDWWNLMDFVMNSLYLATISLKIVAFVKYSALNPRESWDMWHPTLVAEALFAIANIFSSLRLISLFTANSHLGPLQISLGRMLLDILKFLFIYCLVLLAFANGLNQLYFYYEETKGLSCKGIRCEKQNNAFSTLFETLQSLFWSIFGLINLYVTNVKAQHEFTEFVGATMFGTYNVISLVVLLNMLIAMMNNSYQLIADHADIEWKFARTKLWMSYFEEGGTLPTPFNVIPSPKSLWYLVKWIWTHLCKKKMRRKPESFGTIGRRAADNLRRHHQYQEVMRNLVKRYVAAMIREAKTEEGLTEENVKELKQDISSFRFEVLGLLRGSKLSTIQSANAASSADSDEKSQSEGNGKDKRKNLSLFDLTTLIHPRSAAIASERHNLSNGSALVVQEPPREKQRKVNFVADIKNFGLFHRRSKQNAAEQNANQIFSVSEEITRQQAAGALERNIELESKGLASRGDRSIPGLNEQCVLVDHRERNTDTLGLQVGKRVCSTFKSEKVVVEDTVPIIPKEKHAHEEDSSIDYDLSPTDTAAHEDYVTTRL

CN(CCOc1ccc(C=C2C(=O)NC(=O)NC2=O)cc1)c1ccccn1
active: inhibition [5] 61%
inactive: outcome [1] | outcome [2] | outcome [3] | outcome [4] | outcome [6] | outcome [7] | outcome [8] | outcome [9] | outcome [10] inactive [setting not given] | outcome [11] | outcome [12] inactive [setting not given] | outcome [13] | outcome [14] inactive [setting not given] | outcome [15] inactive [setting not given] | outcome [16] | outcome [17] inactive [setting not given]

Cc1cccc(N2CCc3c2nc2ccccc2c3N)c1
inactive: outcome [1] | outcome [2] | outcome [3] | outcome [4] | outcome [7] | outcome [8] | outcome [10] | outcome [11] | outcome [12] | outcome [13] | outcome [15] | outcome [16] | outcome [17]
active: inhibition [5] 67% | inhibition [6] 51% | inhibition [14] 24.6%

CC(Cc1ccccc1)NCC(=O)Nc1cc(N(C)C)nc2ccccc12 (stereo not drawn)
inactive: outcome [1] | outcome [2] | outcome [3] | outcome [4] | outcome [6] | outcome [7] | outcome [8] | outcome [9] | outcome [10] | outcome [11] | outcome [12] | outcome [13] | outcome [15] | outcome [16] | outcome [17]
active: inhibition [5] 82% | inhibition [14] 46%

COc1ccc(OC)c(CN2CCCC(C(=O)c3sccc3C)C2)c1 (stereo not drawn)
active: inhibition [5] 97% | inhibition [6] 50% | inhibition [14] 25.9%
inactive: outcome [1] | outcome [2] | outcome [3] | outcome [4] | outcome [7] | outcome [8] | outcome [10] | outcome [11] | outcome [12] | outcome [13] | outcome [15] | outcome [16] | outcome [17]

COc1ccc(OC)c(N2Cc3ccccc3C2=N)c1
inactive: outcome [1] | outcome [2] | outcome [3] | outcome [4] | outcome [7] | outcome [8] | outcome [10] | outcome [11] | outcome [12] | outcome [13] | outcome [15] | outcome [16] | outcome [17]
active: inhibition [5] 96% | inhibition [6] 56% | inhibition [14] 21.8%

CCOc1c(Cl)cc(CNC(C)C(O)c2ccccc2)cc1OC (stereo not drawn)
inactive: outcome [1] | outcome [2] | outcome [3] | outcome [4] | outcome [6] | outcome [7] | outcome [8] | outcome [10] | outcome [11] | outcome [12] | outcome [13] | outcome [14] | outcome [15] | outcome [16] | outcome [17]
active: inhibition [5] 99%

COc1ccc(O)c(CN2CCCC(C(=O)c3sccc3C)C2)c1 (stereo not drawn)
active: inhibition [5] 92% | inhibition [14] 29.4%
inactive: outcome [1] | outcome [2] | outcome [3] | outcome [4] | outcome [6] | outcome [7] | outcome [8] | outcome [10] | outcome [11] | outcome [12] | outcome [13] | outcome [15] | outcome [16] | outcome [17]

N=c1n(CCO)c2ccccc2n1Cc1ccccc1
inactive: outcome [1] | outcome [2] | outcome [3] | outcome [4] | outcome [7] | outcome [8] | outcome [10] | outcome [11] | outcome [12] | outcome [13] | outcome [15] | outcome [16] | outcome [17]
active: inhibition [5] 86% | inhibition [6] 48% | inhibition [14] 42.9%

Nc1ccccc1-[n+]1c(-c2ccccc2)cc(-c2ccccc2)cc1-c1ccccc1
active: potentiation [3] 27% | potentiation [15] 20.7%
inactive: outcome [1] | outcome [2] | outcome [4] | outcome [5] | outcome [6] | outcome [7] | outcome [8] | outcome [9] | outcome [10] | outcome [11] | outcome [12] | outcome [13] | outcome [14] | outcome [16] | outcome [17]

CCC1=Nc2cc(C(=O)N3CCC4(CC3)OCCO4)ccc2Sc2ccc(Br)cc21
inactive: outcome [1] | outcome [2] | outcome [3] | outcome [4] | outcome [5] | outcome [6] | outcome [7] | outcome [8] | outcome [9] | outcome [10] inactive [setting not given] | outcome [11] | outcome [12] inactive [setting not given] | outcome [13] | outcome [14] inactive [setting not given] | outcome [15] inactive [setting not given] | outcome [16] | outcome [17] inactive [setting not given]

COc1ccc(CN2CCCC(C(=O)c3sccc3C)C2)cc1O (stereo not drawn)
active: inhibition [5] 90% | inhibition [14] 21.3%
inactive: outcome [1] | outcome [2] | outcome [3] | outcome [4] | outcome [6] | outcome [7] | outcome [8] | outcome [10] | outcome [11] | outcome [12] | outcome [13] | outcome [15] | outcome [16] | outcome [17]

O=C(Cc1ccccc1)N1CCN(Cc2cccc(Br)c2)CC1
inactive: outcome [1] | outcome [2] | outcome [3] | outcome [4] | outcome [6] | outcome [7] | outcome [8] | outcome [10] | outcome [11] | outcome [12] | outcome [13] | outcome [15] | outcome [16] | outcome [17]
active: inhibition [5] 81% | inhibition [14] 37.8%

CCCCc1ncc(CN2CCCC(C(=O)c3ccc(SC)cc3)C2)[nH]1 (stereo not drawn)
inactive: outcome [1] | outcome [2] | outcome [3] | outcome [4] | outcome [7] | outcome [8] | outcome [10] | outcome [11] | outcome [12] | outcome [13] | outcome [15] | outcome [16] | outcome [17]
active: inhibition [5] 90% | inhibition [6] 45% | inhibition [14] 41.9%

Cc1ccsc1C(=O)C1CCCN(Cc2ccccc2O)C1 (stereo not drawn)
active: inhibition [5] 84% | inhibition [14] 44.9%
inactive: outcome [1] | outcome [2] | outcome [3] | outcome [4] | outcome [6] | outcome [7] | outcome [8] | outcome [10] | outcome [11] | outcome [12] | outcome [13] | outcome [15] | outcome [16] | outcome [17]
